Test results reported in PubChem BioAssay AID1903 (Southern Research Specialized Biocontainment Screening …, 2009).
The campaign covered roughly 310,000 compounds. About 1,200 (0.39%) were called active. How the calls were made is not given here. Only a sample is shown. Potency and affinity values are given separately.

Molecular target: Large T antigen (Simian virus 40) (UniProt P03070)
Experiment: TAg ATPase/helicase activity blockers – biochemical (AID 1903)
Details: SV40 large T antigen ATPase/helicase inhibition assay; at 20 µM; active compounds read high

Chain of Large T antigen (Simian virus 40) (P03070 whole entry, looked up): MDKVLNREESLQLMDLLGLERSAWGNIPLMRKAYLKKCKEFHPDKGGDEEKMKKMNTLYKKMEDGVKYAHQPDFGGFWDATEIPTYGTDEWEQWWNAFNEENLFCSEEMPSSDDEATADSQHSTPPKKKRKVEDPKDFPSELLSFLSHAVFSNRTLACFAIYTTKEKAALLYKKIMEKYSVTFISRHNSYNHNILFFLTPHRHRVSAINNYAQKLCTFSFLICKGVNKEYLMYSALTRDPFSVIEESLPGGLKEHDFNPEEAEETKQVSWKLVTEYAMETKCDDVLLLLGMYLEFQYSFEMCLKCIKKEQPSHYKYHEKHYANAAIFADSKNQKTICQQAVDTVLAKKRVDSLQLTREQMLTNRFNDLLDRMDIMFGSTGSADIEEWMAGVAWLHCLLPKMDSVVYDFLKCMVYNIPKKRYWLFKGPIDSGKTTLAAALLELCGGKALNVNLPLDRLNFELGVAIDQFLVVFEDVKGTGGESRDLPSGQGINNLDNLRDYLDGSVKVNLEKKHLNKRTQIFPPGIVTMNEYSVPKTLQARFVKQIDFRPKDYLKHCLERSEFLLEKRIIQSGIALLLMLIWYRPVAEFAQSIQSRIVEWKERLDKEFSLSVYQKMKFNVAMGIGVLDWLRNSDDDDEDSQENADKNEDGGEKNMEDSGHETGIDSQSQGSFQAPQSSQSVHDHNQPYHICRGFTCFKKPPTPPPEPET

inhibition, inactive:
Cc1ccc(-c2cc3c(n2-c2ccc(C(=O)O)cc2)CCCC3=O)cc1 11%
Cc1ccc(-n2c(C)cc3c2CCCC3=O)cc1 17.7%
CCC(C)(C)n1nnnc1C(c1ccccc1F)N1CCC(C(N)=O)CC1 (stereo unspecified) 8.52%
O=C(COc1ccc(Cl)cc1)NCc1nnc(SCC(=O)NC2CCCC2)o1 14.1%
COc1ccc2cc(C(=O)N3CCN(c4ccccc4OC)CC3)[nH]c2c1 2.37%
Cc1ccc2[nH]c3ccccc3c(=O)c2c1 4.82%
O=c1c2ccccc2[nH]c2ccccc12 7.79%
Cc1ccc(C)c(OC(=O)c2cccnc2Cl)c1C 25.3%
CCOCCn1c(SCc2ccccc2)nc2c1c(=O)[nH]c(=O)n2C 16.9%
CCOC(=O)C1C(c2ccccc2)C(C(=O)OCC)S(=O)(=O)C(CCN(CC)CC)S1(=O)=O (stereo unspecified) 4.87%
COC(=O)Cc1nnc(SCC(=O)Nc2ccccc2)c2ccccc12 11.3%
COc1ccc(NC(=O)Cn2c3ccccc3c3nc4n(c(=O)c32)CCS4)cc1OC 10.1%
Cc1nnsc1C(=O)Nc1ccc(Cl)cc1 3.36%
O=C(c1cc(-c2ccc(Cl)cc2)on1)N1CCOCC1 7.19%
O=C(c1nnsc1S(=O)(=O)c1ccc(Cl)cc1)N1CCOCC1 4.81%
O=C(Nc1ccccc1)Nc1snnc1C(=O)Nc1cccc(O)c1 10.9%
Clc1cccc(NCc2nnc(SCc3ccc(Cl)cc3Cl)o2)c1 0.46%
COc1ccc(/C=N/NC(=O)c2ccccc2OC)cc1COc1ccccc1[N+](=O)[O-] 1.66%
CCOC(=O)c1nc(-c2ccccc2)sc1C(C)=O 13.2%
Cc1ccc(C)c(NC(=O)CN(C)C(=O)c2cc3ccccc3o2)c1 13.7%
CC(=O)c1ccc(N2CCN(c3ccc(C(N)=O)cc3[N+](=O)[O-])CC2)cc1 12.7%
COc1ccc(N2CCN(c3ccc(C(N)=O)cc3[N+](=O)[O-])CC2)cc1 20.4%
O=[N+]([O-])c1cc(S(=O)(=O)Nc2ccccc2)ccc1N1CCN(c2ccc(O)cc2)CC1 17.3%
O=[N+]([O-])c1ccc(N2CCCCC2)cn1 4.49%
O=[N+]([O-])c1ccc(N2CCOCC2)cn1 20.2%
CN1CCN(c2ccc(S(=O)(=O)N3CCCCC3)cc2[N+](=O)[O-])CC1 23.6%
CSc1ncccc1C(=O)Nc1nc(C(C)(C)C)cs1 8.58%
COc1ccc(C(CC(=O)NCc2ccccc2)C(C)C)cc1 (stereo unspecified) 6.33%
Cc1c(NC(=O)C(C)OC(=O)COc2ccccc2)c(=O)n(-c2ccccc2)n1C (stereo unspecified) 10.4%
CCCCN(CCCC)CCNC(=O)Cc1nc2c(c(=O)[nH]c(=O)n2C)n1C 3.54%
CC(NC(=O)Nc1ccc(F)cc1F)c1ccc2c(c1)OCO2 (stereo unspecified) 16.7%
CCCn1c(SCC(=O)NCc2ccc(C)cc2)n[nH]c1=O 7.77%
COc1ccc(NC(=O)CN(C)C(=O)c2cccc(S(=O)(=O)N3CCN(Cc4ccccc4)CC3)c2)cc1 8.39%
COCCn1c(SCC(=O)N2CC(C)OC(C)C2)nc2c([nH]c3ccccc32)c1=O (stereo unspecified) -1.92%
O=C(CCc1ccc(O)c(O)c1)N/N=C/c1ccc2c(c1)OCO2 32.3%
CN1CCN(CCC(=O)N/N=C/c2cc3c(cc2[N+](=O)[O-])OCO3)CC1 4.45%
COc1ccc(OC)c(/C=N/NC(=O)CCc2c(C)n[nH]c2C)c1 5.18%
COc1ccc(OC)c(/C=N/NC(=O)C(=O)N/N=C/c2cc(OC)ccc2OC)c1 -5.1%
CCN(CC)S(=O)(=O)c1cccc(NC(=O)COC(=O)CCc2nc3ccccc3s2)c1 11.8%
Cc1snc(S(=O)(=O)/C(C#N)=N/Nc2ccc(C(F)(F)F)cc2)c1C#N 6.46%
Cc1ccc(C)c(C(=O)CSc2nnc(C)s2)c1 -0.65%
CC1CCCCN1C(=O)CSc1nc(N)nc(N)n1 (stereo unspecified) 3.86%
COc1ccc(NC(=O)c2ccccc2NC(=O)COc2ccccc2)cc1 12.1%
COC(=O)c1ccc(OC)c(NS(=O)(=O)c2ccc(-n3cnnn3)cc2)c1 2.42%
Cn1nc(-c2ccccc2)nc1-c1ccccc1 11.2%
O=c1nc(-c2ccccc2)n(-c2ccccc2)[nH]1 -3.35%
COc1cc(C(=O)NCC(=O)N/N=C/c2ccccn2)cc(OC)c1OC 10.4%
CCc1c(C(=O)NNC(=S)Nc2ccc(S(=O)(=O)Nc3ncccn3)cc2)csc1C 15.1%
Cc1n[nH]c(C)c1S(=O)(=O)N1CCC(C(=O)Nc2cccc(F)c2)CC1 4.04%
O=C(NCCc1ccccc1)C1CCN(S(=O)(=O)N2CCCC2)CC1 7.04%
O=C(Nc1ccc(NC(=O)c2ccco2)cc1)c1ccco1 3.69%
CCC(=O)Nc1ccc(NC(=O)c2ccco2)cc1 2.13%
O=C(Nc1ccc(F)cc1)c1ccccc1F 12.9%
CCN(CC)S(=O)(=O)c1ccc(NC(=O)CCNC(=O)c2ccco2)cc1 7.03%
COc1ccccc1NC(=O)c1ccc(NC(=O)c2ccco2)cc1 9.63%
COc1cccc(OC)c1C(=O)Nc1ccc(NC(=O)c2ccco2)cc1 2.08%
CC(=O)Nc1ccc(NC(=O)c2ccccc2F)cc1 2.47%
Cc1ccc(NC(=O)CCNC(=O)c2ccco2)cc1 1%
Cc1cccc(C)c1OCC(=O)NNC(=O)c1ccoc1C 2.67%
CN(C)CCCN(C(=O)c1ccc2ccccc2c1)c1nc2cc3c(cc2s1)OCO3 3.84%
CCOC(=O)n1c(=O)n(C)c2ccc(Br)cc21 4.58%
C(=C\c1ccccc1)/C=N/Nc1nncc(-c2ccccc2)n1 8.88%
Cc1ccc(CN2CCN(C3CCC3)CC2CCO)cc1 (stereo unspecified) 9.81%
COc1cc(C2Oc3cc(C4Oc5cc(O)cc(O)c5C(=O)C4O)ccc3OC2CO)ccc1O (stereo unspecified) 22.1%
COc1cc([C@H]2Oc3cc([C@H]4Oc5cc(O)cc(O)c5C(=O)[C@@H]4O)ccc3O[C@@H]2CO)ccc1O 22.1%
CCc1nnc(SCc2ccc(C(=O)OC)o2)n1N 15%
CN1/C(=C/C=N/NC(=O)c2ccc([N+](=O)[O-])cc2)C(C)(C)c2ccccc21 4.27%
CN1/C(=C\C=N\NC(=O)c2cccnc2)C(C)(C)c2ccccc21 33.6%
Cn1c2ccccc2c(=O)c2ccc(F)cc21 0.83%
Cc1ccccc1N1CC(=O)N(c2ccccc2C)CC1=O 0.89%
COc1cccc(C(=O)NC2CC3CCCC(C2)N3CC(=O)Nc2ccccc2)c1 (stereo unspecified) 34%
COc1cccc(C(=O)NC2CC3CCCC(C2)N3CC(=O)Nc2ccccc2C(F)(F)F)c1 (stereo unspecified) -1.46%
O=C(CN1C2CCCC1CC(NC(=O)c1ccccc1)C2)Nc1ccccc1 (stereo unspecified) -14.7%
O=C(CN1C2CCCC1CC(NC(=O)c1ccccc1)C2)NC1CC1 (stereo unspecified) 6.22%
COc1cc(OC)c(C(=O)NC23CC4CC(CC(C4)C2)C3)cc1OC 3.9%
COC(=O)c1ccc(/C=N/OCC(=O)NCCc2ccc(OC)c(OC)c2)cc1 2.45%
Cn1c(-c2ccccc2)c[n+]2c1-c1ccccc1C2 6.66%
Cc1cccc(N2CCN(C3=NC(=O)C(=C4CCCCC4)S3)CC2)c1 7.31%
CCOc1ccc(NS(=O)(=O)c2ccc(N)cc2)cc1 2.32%
Nc1c(C(=O)O)ccc2c1C(=O)c1ccccc1C2=O 6.68%
O=C(O)c1cccc2c1C(=O)c1ccccc1C2=O 2.63%
CC(C)Oc1ccc(S(=O)(=O)N2CCOCC2)cc1NC(=O)C1CCC1 4.96%
Cc1nn(-c2ccccc2)c(N)c1Sc1ccc([N+](=O)[O-])cc1 -2.9%
COc1c(/C=N/Nc2ccc([N+](=O)[O-])cc2[N+](=O)[O-])c(C)nn1-c1ccccc1 -4.36%
C=CCn1cc(CN2CCC(C(=O)Nc3cccc(-c4cccc(F)c4)c3)CC2)c(C)n1 9.97%
CCN1C(=O)CC(N2CCC(Nc3ccc(F)cc3)CC2)C1=O (stereo unspecified) 0.22%
CCN1C(=O)CC(N2CCN(c3ccc(OC)cc3)CC2)C1=O (stereo unspecified) 27.7%
O=C(OCc1cn(Cc2ccccc2)nn1)c1ccccc1 7.89%
COc1ccc2nc(NC(=O)/C=C/c3ccc4c(c3)OCO4)sc2c1 5.17%
O=C(Oc1ccc(N(C(=O)c2ccncc2)S(=O)(=O)c2ccc(F)cc2)cc1)c1ccncc1 32%
Cc1ccc(S(=O)(=O)N(C(=O)c2ccncc2)c2ccc(OC(=O)c3ccncc3)cc2)c(C)c1 23.4%
C=CCN(c1ccccc1Cl)S(=O)(=O)c1cccc(C(=O)NCCc2ccc(OC)cc2)c1 5.14%
COc1ccccc1CNCC(O)Cn1c2ccccc2c2ccccc21 (stereo unspecified) 16%
CCN(CC)c1ccc(NC(=O)c2c(OC)cccc2OC)c(C)c1 24.5%
O=C(Nc1ccc(NC(=O)c2cccnc2)cc1)c1ccccc1 9.81%
CCN(CC)c1ccc(NC(=O)c2ccco2)c(C)c1 38%
CCn1cc(C(=O)Nc2ccc(C)c([N+](=O)[O-])c2)cn1 2.51%
CCn1cc(C(=O)Nc2ccc(F)c(F)c2)cn1 16%
CCc1ccc(NC(=O)c2cccnc2)cc1 21.3%
CCN(CC)c1ccc(NC(=O)c2cc(OC)cc(OC)c2)c(C)c1 19.6%
CCN(CC)c1ccc(NC(=O)c2ccc3c(c2)OCO3)c(C)c1 22.6%
